# Inconclusive results are not listed. Activity calls are given as the source filed them. How the source made its calls: active means hit-call score of the fitted dose curve at least 0.9, where 1 is the maximum; inactive means score below 0.9.
# Read-out: ABC Transporter (ABCB11), ABCB11 (gene 8647)
# Test: CLD_ABCB11_24hr: CellzDirect (CLD) Gene Expression Assay for ABC Transporter (ABCB11) at 24 hours (AID 2283674)
# Protocol: CLD_24hr is a cell-based, multiplexed-readout assay that uses hepatocyte, a human liver primary cell, with measurements taken at 24 hours after chemical dosing in a 96-well plate.CLD_ABCB11_24hr is one of 16 assay component(s) measured or calculated from the CLD_24hr assay. It is designed to make measurements of mRNA induction, a form of inducible reporter, as detected with chemiluminescence signals by Quantitative Nuclease Protection Assay (qNPA) technology.Data from the assay component CLD_ABCB11_24hr was analyzed at the endpoint, CLD_ABCB11_24hr, in the positive analysis fitting direction relative to DMSO as the negative control and baseline of activity. Using a type of inducible reporter, gain-of-signal activity can be used to understand changes in the reporter gene as they relate to the gene ABCB11. Furthermore, this assay endpoint can be referred to as a primary readout. To generalize the intended target to other relatable targets, this assay endpoint is annotated to the transporter intended target family, where subfamily is ABC transporter.
# Human hepatocyte cultures were treated daily for two consecutive days with fresh dosing solutions containing appropriate concentrations of the 320 ToxCast chemicals (chemical identities were blinded to CellzDirect and other ToxCast collaborators), vehicle control (0.2% DMSO), and positive control inducers as summarized in Table 1. Due to the large number of treatment groups and chemicals examined, the ToxCast chemicals were divided into two groups (spanning two independent cultures of hepatocytes from separate donor preparations (Hu778: ToxCast plates 1 and 2; Hu776: ToxCast plates 3 and 4). Each preparation of human hepatocyte cultures was treated with respective vehicle control, medium only control, set of six positive controls/reference chemicals for the five hepatic receptor pathways, and a subset of eight of the ToxCast chemicals (indoxacarb, pyrithiobac-sodium, norflurazon, cyhalofop-butyl, methomyl, thiram, acetochlor, and propiconazole). These replicate data, coupled with internal replicates designed within the blinded ToxCast chemical library, provided additional data to evaluate interindividual differences between hepatocyte preparations and their potential impact on chemical profiles.Cell morphology and integrity were evaluated using phase-contrast microscopy as an indicator of hepatocyte cell health (Tyson & Green, 1987). Cultures for each treatment group (i.e., media, vehicle [0.2% DMSO], positive control inducers [multiple concentrations], and the ToxCast chemicals [multiple concentrations]) were observed and cell morphology was assessed relative to vehicle control cultures at each harvest time point (0, 6, 24, or 48 h). […] Images were evaluated at the conclusion of the study to assess changes in cell integrity and account for the effects of chemical exposure on uncharacteristic changes in concentration-dependent gene expression profiles. The results from these determinations of apparent cytotoxicity were annotated (yes/no) alongside the corresponding qNPA data for reference.At the conclusion of each treatment period, hepatocyte cultures (96-well) were washed with 1 volume of HBSS, lysed by addition of 25 ul ArrayPlate lysis buffer (HTG, Tucson, AZ), and 70 ul/well of Denaturation Oil, denatured by incubation at 95C for 10 min, and frozen at approximately -70C until analysis by nuclease protection assay (qNPA) (Roberts et al., 2007). For qNPA analysis, cell lysates were thawed at 50C for approximately 30 min, qNPA probes were added, and samples were incubated at 95C for 10 min to begin the detection process by denaturing the target RNA, dissociating the duplexes and secondary structure hybridization. At the conclusion of the hybridization period, S1 nuclease reagent was added to each sample to digest all nonprotected nucleotides at 50C for 60-90 min. […]
SMILES,outcome,AC50
CCCCOC(=O)c1ccccc1C(=O)O,inactive,
CSc1nnc(C(C)(C)C)c(=O)n1N,inactive,
CCOP(=O)(OCC)Oc1cc(C)nc(C(C)C)n1,inactive,
C=C(C)[C@H]1Cc2c(ccc3c2O[C@@H]2COc4cc(OC)c(OC)cc4[C@@H]2C3=O)O1,inactive,
CN(C)[C@@H]1C(=O)C(C(N)=O)=C(O)[C@@]2(O)C(=O)C3=C(O)c4c(O)cccc4[C@@](C)(O)[C@H]3[C@H](O)[C@@H]12,inactive,
CCCOc1nn(C(=O)NS(=O)(=O)c2ccccc2C(=O)OC)c(=O)n1C,inactive,
CC(C)=CC1C(C(=O)OCN2C(=O)C3=C(CCCC3)C2=O)C1(C)C (stereo not drawn),inactive,
CCOP(=O)(SC(C)CC)N1CCSC1=O (stereo not drawn),inactive,
COc1cccc(C(=O)NN(C(=O)c2cc(C)cc(C)c2)C(C)(C)C)c1C,inactive,
CCc1cccc(CC)c1N(COC)C(=O)CCl,inactive,
CCOP(=S)(Oc1cnc(C(C)(C)C)nc1)OC(C)C (stereo not drawn),inactive,
CN(C)NC(=O)CCC(=O)O,inactive,
CCC(=NOC/C=C/Cl)C1=C(O)CC(C2CCOCC2)CC1=O (stereo not drawn),inactive,
CNC(=O)ON=C(SC)C(=O)N(C)C,inactive,
CCCSP(=O)(OCC)SCCC,inactive,
CNC(=O)ON=C(C)SC,inactive,
CC1(C(=O)Nc2ccc(O)c(Cl)c2Cl)CCCCC1,inactive,

SMILES,outcome,AC50
CC[C@H](C)[C@H]1O[C@]2(C=C[C@@H]1C)C[C@@H]1C[C@@H](C/C=C(\C)[C@@H](O[C@H]3C[C@H](OC)[C@@H](O[C@H]4C[C@H](OC)[C@@H](NC)[C@H](C)O4)[C@H](C)O3)[C@@H](C)/C=C/C=C3\CO[C@@H]4[C@H](O)C(C)=C[C@@H](C(=O)O1)[C@]34O)O2,,205 nM (active)
CCCCOC(=O)[C@@H](C)Oc1ccc(Oc2ccc(C#N)cc2F)cc1,inactive,
CCOP(=S)(OCC)OC(Cl)C(Cl)(Cl)Cl (stereo not drawn),inactive,
CON=C(C(=O)OC)c1ccccc1CON=C(C)c1cccc(C(F)(F)F)c1,inactive,
N#CSCSC#N,inactive,
CC(=NC#N)N(C)Cc1ccc(Cl)nc1,inactive,
O=C(O)c1cc(Oc2ccc(C(F)(F)F)cc2Cl)ccc1[N+](=O)[O-],inactive,
COP(=O)(OC)C(O)C(Cl)(Cl)Cl (stereo not drawn),inactive,
CCOC(=O)CC(SP(=O)(OC)OC)C(=O)OCC (stereo not drawn),inactive,
COc1cc(OC)nc(Sc2cccc(Cl)c2C(=O)O)n1,inactive,
Cc1nn(-c2cc(NS(C)(=O)=O)c(Cl)cc2Cl)c(=O)n1C(F)F,inactive,
S=C1NCCN1,inactive,
CCOP(=S)(OCC)SCCSCC,inactive,
CC1=NNC(=O)N(/N=C/c2cccnc2)C1,inactive,
CCOP(=S)(OCC)Oc1ccc2c(C)c(Cl)c(=O)oc2c1,inactive,
C#CC(C)(C)NC(=O)c1cc(Cl)cc(Cl)c1,inactive,
